# High-throughput results deposited in PubChem BioAssay by National Center for Advancing Translational Sciences (NCATS).
# DT40 TDP1 CPT: DT40-hTDP1 cell growth loss with CPT | 420,000 compounds, 12% hits | Potency, µM (doses to about 46.2 µM), most hits filed as inhibitors | chicken DT40 Tdp1-/-;hTDP1 cells + 20 nM CPT, ATP luminescence, 48 h; also: nearly all actives have a fitted effect of over 55% in size
#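 Chicken DT40 Tdp1-/- cells stably complemented with human TDP1 were seeded at 400 cells/well in medium containing 20 nM camptothecin, exposed to pin-transferred compounds, and grown at 37 °C for at least 48 hr. Viability was read as ATP luminescence.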
# TDP1 cell noCPT: qHTS for Inhibitors of human tyrosyl-DNA phosphodiesterase 1 (TDP1): qHTS in cells in absence of CPT; Potency, µM (titrated, usually from 46.2 µM), hits mostly inhibitors; DT40 Tdp1-/- hTDP1 cells, no CPT, ATP luminescence, 48 h; 420,000 compounds, 15% hits; also: nearly all actives have a fitted effect of over 55% in size
#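 Readout: luminescence from CellTiter-Glo after 30 min in the dark at RT. Cells: DT40 Tdp1-/- with stable hTDP1, 400/well. Exposure: compounds alone, ≥48 hr, 37 °C.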
# HT1080NT lethal: kills 2HG-producing HT-1080-NT fibrosarcoma cells. HT-1080-NT fibrosarcoma viability, CellTiter-Glo ATP luminescence, 48 h. Potency, µM (titrated, usually from 46.1 µM), actives largely listed as cytotoxic. 360,000 compounds, 1.6% hits. AID 686970;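 also: NT is the 2HG producing partner of a matched IDH1 knockdown line; nearly all actives have a fitted effect of over 55% in size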
#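 HT-1080-NT; 750 cells/well; 5% FBS RPMI; 48 h compound, 37 degrees C; CellTiter-Glo luminescence; curve fitting and curve-class assignment.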
# IL-1B inflam inh: inhibitors of inflammasome signaling (IL-1 beta secretion) | THP-1 LPS/ATP IL-1B secretion, AlphaLISA, 16 h; stronger effect = lower value | activity change, % at 57.5 µM | 360,000 compounds, 4.7% hits | AID 743279; in the data active = activity change below about -50%; inconclusive = mostly about -30% to -49%
#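 Secreted IL-1B measured by AlphaLISA bead assay after 16 h compound exposure of THP-1 cells; compounds (final up to 57.5 uM) added 1 h before LPS (250 ng/mL) and ATP (1.25 mM) stimulation; lower signal means less secretion.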
# HT1080 IDH1KD tx: toxicity to HT-1080 IDH1 knockdown cells (counter line); 360,000 compounds, 2% hits; HT-1080 IDH1 knockdown viability, ATP luminescence, 48 h; Potency, µM (highest dose often 46.1 µM), most hits filed as cytotoxic
#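 % activity derives from luminescence (CellTiter-Glo), normalised to DMSO and no-cell wells. HT-1080-IDH1KD cells, 750/well, had 48 h compound exposure at 37 °C.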
# Hits are given with their value; n = inactive; u = inconclusive; x = no result shown; [ ] = remark or other dose. Only some compounds are listed: those with a hit (about 19% of all), similar ones and a draw of the others. Unless noted, calls follow the shape of the dose curve; as a rule, active = well fitted curve in the direction sought with a large enough effect; inconclusive = small, poorly fitted or top-dose-only effect, or another doubt; inactive = no such curve, though single readings can be large; an effect the other way counts as inactive or inconclusive.
SMILES,DT40 TDP1 CPT,TDP1 cell noCPT,HT1080NT lethal,IL-1B inflam inh,HT1080 IDH1KD tx
Cc1ccc(C)c(Nc2cc(C(=O)NCCCN(C)C3CCCCC3)c3ccccc3n2)c1,u,14.6µM,x,x,x
CCOc1ccc(C2C(C(=O)Nc3ccccc3)=C(C)Nc3nc(SCc4cccc(OC)c4)nn32)cc1 (stereo not given),n,n,x,x,x
CCOc1ccccc1NC(=O)C1CCCN(S(=O)(=O)c2ccc(-n3cnnn3)cc2)C1 (stereo not given),n,n,n,n,n
CCOC(=O)N1CCN(S(=O)(=O)c2ccc(C(=O)N(CCCN(C)C)c3nc4ccc(OC)cc4s3)cc2)CC1,u,u,n,u,n
CC(=O)Nc1ccc(OC/C=C(\C)Cl)cc1,n,n,n,n,n
CCCCSCCCNC(=O)c1cc(-c2cccnc2)nc2ccc(S(=O)(=O)N3CCC(C)CC3)cc12,n,n,x,x,x
CCOc1ccccc1C(=O)N[C@H](C(=O)Nc1nc2c(s1)CCCC2)C(C)C,16µM,18µM,u,u,u
O=C(CCN1C(=O)C2C3C=CC(C4CC34)C2C1=O)Oc1cccc2cccnc12 (stereo not given),5.2µM,3.3µM,2µM,n,1.3µM
CCCCNC(=O)CN1CCN(Cc2ccc3cc(OC)ccc3c2)CC1,u,18.4µM,n,n,n
CCN1C(Nc2ccccc2)=NC[C@@H]1Cc1ccccc1,u,n,n,n,n
C=CCNC1=C2C[C@@H](C)C[C@H](OC)[C@H](O)[C@@H](C)/C=C(\C)[C@H](OC(N)=O)[C@@H](OC)/C=C\C=C(/C)C(=O)NC(=CC1=O)C2=O,1.06µM,0.376µM,x,x,x
CCCC(=O)Nc1nc(C)c(-c2csc(Nc3ccccc3C)n2)s1,n,n,n,n,n
CCn1c(=O)n(CC)c2cc(N3CCCCC3)c(NC(=O)Nc3ccccc3C(F)(F)F)cc21,12µM,10µM,x,x,x
CC(C)(C)NC[C@@H](O)COc1cccc2c1CCCC2=O,n,n,n,n,n
Cc1ccc(C(=O)N2CCCC(C(=O)Nc3cccc(-c4ccc(F)cc4)c3)C2)cn1 (stereo not given),16µM,8.2µM,n,n,n
COc1ccc(C2C(C(=O)Nc3ccccc3)=C(C)Nc3nc(-c4ccccc4)nn32)cc1OC (stereo not given),n,n,x,x,x
NS(=O)(=O)c1ccc(Cl)c(C(=O)Nc2ccccc2[N+](=O)[O-])c1,n,n,n,-56.3,n
CN(C)S(=O)(=O)c1cccc(NC(=O)c2ccccc2SCC(=O)N2CCCC2)c1,n,u,n,n,n
COc1ccccc1/C=C/c1nc(S(=O)(=O)c2ccccc2)c(NCCN(C)C)o1,u,20.6µM,n,n,n
Cc1cc(S(=O)(=O)NC2CCCCC2)ccc1-n1cnnn1,n,n,n,n,n
Cc1cnc(C)c(-c2cccc3c2OC(CNC(=O)C[C@@H]2C[C@@H](C)NC(=S)N2)C3)n1 (stereo not given in full),n[9.04 µM],n,x,x,x
COc1cccc(CNC(=O)c2ccc3nc(-c4ccccc4)c(-c4ccccc4)nc3c2)c1OC,23µM,u,x,x,x
O=C(CCN1CCOCC1)Nc1cc(C(=O)Nc2ccc(Cl)cc2)ccc1N1CC2CC(C1)c1cccc(=O)n1C2 (stereo not given),u,n,n,-63,n
COc1cc(C(=O)NC(=S)NCc2ccncc2)cc(OC)c1OC,u,21µM,n,n,n
N=c1scc(-c2ccccc2)n1/N=C/c1ccco1,n,u,n,u,n
SMILES,DT40 TDP1 CPT,TDP1 cell noCPT,HT1080NT lethal,IL-1B inflam inh,HT1080 IDH1KD tx
CCn1cc(CNC(=O)C2CCC(=O)N(Cc3ccc(Cl)cc3)C2)cn1 (stereo not given),n,n,n,n,n
Cc1cc(NC(=O)c2cccc(S(=O)(=O)Nc3cccc(C(=O)O)c3)c2)no1,n,n,n,n,n
CC1CC(C)CN(S(=O)(=O)c2cccc(C(=O)N3CCN(c4ccc(F)cc4)CC3)c2)C1 (stereo not given),u,21µM,n,n,n
CCOC(=O)c1c(CS(=O)(=O)c2ccccc2)n(C)c2cc(Br)c(O)cc12,u,u,n,n,n
COc1cccc(CNC(=O)Cn2ncc3c4ccccc4n(Cc4ccccc4)c3c2=O)c1,n,n,x,x,x
CCCCNC(=S)N1CCN(c2ccccc2Cl)CC1,n,n,n,-57.9,n
CCOc1cc(C=NN=C2c3ccccc3-c3ccccc32)ccc1O,u,18µM,n,n,u
CCN1C2=NCCCN2c2ccccc21,n,n,n,n,n
O=C(O)Cn1ccc2cc(S(=O)(=O)N3CCCCC3)ccc21,n,n,n,n,n
O=C(c1ccco1)N1CCC2CC1c1c(Cl)cccc12 (stereo not given),u,u,n,n,n
CCOc1ccc(C2C(=O)N(C3CCCCCC3)CC(=O)N2Cc2ccc(C)cc2)cc1OC (stereo not given),23µM,23µM,x,x,x
CCCC(=O)Nc1ccc(NC(=O)c2ccccc2F)cn1,n,n,n,-61.1,n
COc1ccc(N/C(N)=N/c2nc(C)cc(C)n2)cc1,n,u,n,n,n
